# Source: paper PMC4336329 (PLoS ONE, 2015)
# Screen size: about 310,000 compounds; about 14,000 (4.5%) showed an effect of 50% or more. The effect is printed as a negative number. What follows is part of a selection rich in strong results, with near analogues and random picks from the rest.
# Target: human ether-à-go-go-related gene (hERG) potassium channel (human, UniProt Q12809)
# Assay: primary screen, population patch clamp on CHO cells stably expressing hERG; higher = less effect of the substance
# 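Further: peak tail current of the secondary pulse compared with the same well before compound.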
# Sequence of human ether-à-go-go-related gene (hERG) potassium channel (Q12809 whole entry, looked up): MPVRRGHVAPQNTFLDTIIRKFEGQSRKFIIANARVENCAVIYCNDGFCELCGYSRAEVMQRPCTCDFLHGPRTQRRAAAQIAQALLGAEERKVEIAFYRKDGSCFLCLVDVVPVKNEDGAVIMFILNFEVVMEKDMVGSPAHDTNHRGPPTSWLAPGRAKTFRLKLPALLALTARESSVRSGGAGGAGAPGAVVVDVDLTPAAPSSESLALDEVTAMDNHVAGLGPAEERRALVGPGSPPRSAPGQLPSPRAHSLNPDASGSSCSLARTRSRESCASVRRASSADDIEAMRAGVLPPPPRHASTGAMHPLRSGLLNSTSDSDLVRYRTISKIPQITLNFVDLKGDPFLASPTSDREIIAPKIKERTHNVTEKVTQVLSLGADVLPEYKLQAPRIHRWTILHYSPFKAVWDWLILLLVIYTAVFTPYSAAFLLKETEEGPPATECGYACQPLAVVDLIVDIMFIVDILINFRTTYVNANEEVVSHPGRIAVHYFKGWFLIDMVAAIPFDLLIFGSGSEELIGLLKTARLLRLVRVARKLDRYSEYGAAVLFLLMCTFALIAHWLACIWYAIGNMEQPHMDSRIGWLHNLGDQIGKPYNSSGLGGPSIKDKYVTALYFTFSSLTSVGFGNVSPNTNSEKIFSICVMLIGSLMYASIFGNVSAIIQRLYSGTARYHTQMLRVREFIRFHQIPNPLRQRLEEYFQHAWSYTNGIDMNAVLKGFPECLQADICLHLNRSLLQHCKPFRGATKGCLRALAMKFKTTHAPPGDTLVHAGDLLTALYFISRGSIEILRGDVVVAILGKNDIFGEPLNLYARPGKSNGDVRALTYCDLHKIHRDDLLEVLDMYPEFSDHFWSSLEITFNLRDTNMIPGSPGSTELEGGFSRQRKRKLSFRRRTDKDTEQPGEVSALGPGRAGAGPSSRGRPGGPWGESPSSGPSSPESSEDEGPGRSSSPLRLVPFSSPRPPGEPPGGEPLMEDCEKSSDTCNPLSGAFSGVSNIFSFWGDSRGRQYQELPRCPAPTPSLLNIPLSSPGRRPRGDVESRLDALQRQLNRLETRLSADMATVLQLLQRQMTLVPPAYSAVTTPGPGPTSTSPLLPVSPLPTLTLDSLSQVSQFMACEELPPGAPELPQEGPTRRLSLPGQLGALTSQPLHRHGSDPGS
row,SMILES,"hERG current change (%, negative = inhibition) at 10uM [%]"
1,O=C(N/C(=C/c1ccc2c(c1)OCO2)C(=O)N1CCOCC1)c1cccs1,9.12
2,Cl.OC(CNC1CCCC1)COCCOc1ccc(Br)cc1 (stereo not shown),-27.4
3,CCOC(=O)c1ccc(NC(=S)N(CCCN2CCCCC2)Cc2ccco2)cc1,-72.7
4,COc1ccc(N(C)S(=O)(=O)c2ccc3c(c2)CCC(=O)N3)cc1,-9.5
5,CCOCCCn1c(=NC(=O)c2ccc(OC)c(OC)c2)c(C#N)cc2c(=O)n3cccc(C)c3nc21,-63.4
6,CCn1c(=O)c(C(=O)CN2CCOCC2)c(N)n(Cc2ccccc2)c1=O,-19
7,CC1CCCCN1CCCNC(=O)c1ccc2nc(N3CCCCC3)sc2c1 (stereo not shown),-22.8
8,O=C(Cc1csc(NC(=O)Nc2cccc(Cl)c2)n1)NCc1cccnc1,-53.8
9,COc1ccc(-c2noc(N3CCC(C(=O)NCc4ccccc4Cl)CC3)n2)cc1,-11.9
10,C=C(C)Cn1c(SCCCO)nc2c1c(=O)[nH]c(=O)n2C,-4.83
11,COc1cccc(CNC(=O)C2CCC(=O)N(CCc3cccc(F)c3)C2)c1 (stereo not shown),-13
12,CCN(c1ccccc1)S(=O)(=O)c1ccc(C(=O)NCCc2ccc(S(N)(=O)=O)cc2)cc1,5.49
13,CC(C)c1cc(C(=O)N2CCCC(CCC(=O)N3CCN(c4ccccn4)CC3)C2)no1 (stereo not shown),-36.8
14,O=C(C[n+]1cc(-c2ccc(F)cc2)n2c1CCC2)Nc1nc(-c2ccc(F)cc2)cs1.[Cl-],-76.7
15,CNCC(=O)Nc1ccc(OC(F)(F)F)cc1.Cl,-3.92
16,COc1ccc(NC(=O)c2cc3ccc(O)cc3o/c2=N\O)cc1,2.99
17,C[C@H](NC(=O)[C@@H]1CSC2c3ccccc3C(=O)N21)C(=O)NC1CCCC1 (stereo partly shown),10.5
18,COc1ccc(Cl)cc1NC(=O)CN1CCN(S(=O)(=O)N2CCCCC2)CC1,-9.48
19,Cc1cccc(NC(=O)/C(=C/c2cccc([N+](=O)[O-])c2)NC(=O)c2cccs2)c1,10.2
20,Cc1ccccc1N=CC=C1OC(C)(C)C(C)(C)O1,-1.54
21,CCCOc1ccc(C2C(C(=O)c3cc4ccccc4o3)=C(O)C(=O)N2c2cc(C)on2)cc1OC (stereo not shown),25.3
22,Cl.c1ccc(-c2nc(NCCCn3ccnc3)c3oc4ccccc4c3n2)cc1,-4.89
23,O=C(N/C(=C\c1ccc2c(c1)OCO2)C(=O)N1CCOCC1)c1cccs1,-42.8
24,O=C(C1=C[C@@H](c2ccc(Br)cc2)C[C@@H](OCCCCO)O1)N1CCOCC1,-15.7
25,CCCCC[C@H]1CN(CCCC)C(=O)[C@@H]1CC(=O)NCc1ccc(OC)cc1,-71
26,COc1ccc2c(c1)CC/C(=C/c1ccccn1)C2=O,3.19
27,CC(C(=O)N1CCN(c2ccccc2)CC1)N1C(=O)C2CC=CCC2C1=O (stereo not shown),7.43
28,CCC(C)c1ccc(NC(=O)C/C(C)=N/NC(=O)c2cnccn2)cc1 (stereo not shown),-17.2

row,SMILES,"hERG current change (%, negative = inhibition) at 10uM [%]"
1,c1ccc(-n2cc(CN3CCCC(CN4CCCC4)C3)c(-c3ccc4c(c3)OCO4)n2)cc1 (stereo not shown),-29.2
2,Cc1nn(Cc2c(Cl)cccc2Cl)c(Cl)c1C(=O)O,14.4
3,C=CCN1CC(c2nc3ccccc3n2Cc2cccc3ccccc23)CC1=O (stereo not shown),-24.2
4,CN(C)c1ccc(/C=C/C=C/c2sc3ccccc3[n+]2C)cc1.[O-][Cl+3]([O-])([O-])[O-],-42.6
5,COc1ccc(NC(=O)CN(c2ccccc2F)S(=O)(=O)c2ccc(C)cc2)cc1,10.6
6,O=c1c2cc(N3CCOCC3)ccc2[nH]c(=S)n1CCCN1CCCCCC1,-17
7,CN(CCC#N)CC(=O)Nc1ccc(S(N)(=O)=O)cc1,13.3
8,COc1cc(C(=O)N2CCN(C(=O)C(Cc3cc(C)ccc3C)NC(C)=O)CC2)cc(OC)c1OC (stereo not shown),-14.4
9,COc1ccccc1N/C=C/c1onc(C)c1[N+](=O)[O-],1.63
10,CCOc1ccccc1C(c1c(O)nc(SC)[nH]c1=O)c1c(O)nc(SC)[nH]c1=O,5.67
11,Cc1ccc(C(=O)N/C(=C\c2ccccc2)C(=O)NCCCn2ccnc2)cc1,-84.8
12,Cc1ccc(S(=O)(=O)N2CCOCC2)cc1NC(=O)CSc1ccc(Cl)cc1,-51.3
13,C/C(=N/NC(=O)CCC(=O)Nc1ccc(Br)cc1)c1ccc(Br)cc1,12.7
14,Cc1ccc(S(=O)(=O)N2CCCCC2)cc1NC(=O)COC(=O)CNC(=O)c1cc(Cl)cc([N+](=O)[O-])c1,-51.4
15,N#Cc1ccc(S(=O)(=O)N2CCCN(c3nc4ccc(Cl)cc4s3)CC2)cc1,-70.3
16,Cc1ccc(CSc2ncnc3c2cnn3-c2ccc(C)cc2)cc1,30.7
17,O=C(COC(=O)Cc1cccs1)Nc1cccc(S(=O)(=O)N2CCOCC2)c1,0.0981
18,O=C1N(Cc2cccc(Cl)c2)C[C@@H]2C[C@@H](c3ccccn3)N3CCC[C@@]123,-18.5
19,CCN1CCN(Cc2ccc(NC(=O)c3ccc(C)c(NC(=O)N4CCNC4=O)c3)cc2C(F)(F)F)CC1.O=C(O)C(F)(F)F,3.66
20,COc1cccc(/C=C/C(=O)OCC(=O)c2c[nH]c3ccccc23)c1OC,9.29
21,COc1ccc(CCN2C(=O)C3C4CC(C5C(C(=O)N/N=C\c6ccc(Cl)cc6)=NOC45)C3C2=O)cc1OC (stereo not shown),-67.7
22,C=CCc1ccccc1OCC(O)CN1CCN(C(=O)OCC)CC1.Cl (stereo not shown),-11.3
23,Cl.Fc1ccc(Nc2nc(NCc3ccco3)c3ccccc3n2)cc1,-37.2
24,Cc1cccc(C(=O)N2CCC(n3nnc4cc(F)ccc43)CC2)c1,-34.8
25,CN1CCCN(C(=O)c2ccc(Br)s2)CC1,-14.5
26,O=C(NCc1cccnc1)c1sc2cc(Cl)ccc2c1Cl,-55.4
27,O=C(CC1C(=O)NCCN1Cc1ccoc1)NCCc1ccc(Cl)cc1 (stereo not shown),-53.7
